Reference: PubChem BioAssay (NCI)
“And” between values parts separate entries of the source, which are not always exact repeats. Equal values may be shown once. The panel holds about 83,000 compounds, 20% with a hit somewhere; the sample as a whole holds those more often.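 Single-concentration screen, 48 h exposure, 96-well plates. Endpoint: percent growth. Below 10 = active.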 The source made the active and inactive calls.

Assays:
Assay in all cases: NCI-60 one-dose screen, 48 h (100 = growth as untreated, 0 = no growth, -100 = all killed)
Conditions in all cases: 10 µM unless noted
[1] = system: NCI/ADR-RES ovarian
[2] = system: T-47D breast
[3] = system: BT-549 breast
[4] = system: SW-620 colon
[5] = system: MCF7 breast
[6] = system: HCT-116 colon
[7] = system: HCC-2998 colon
[8] = system: KM12 colon
[9] = system: MDA-MB-435 melanoma

Structure (SMILES) | growth [1] | growth [2] | growth [3] | growth [4] | growth [5] | growth [6] | growth [7] | growth [8] | growth [9]
C(=NC1CCCCC1)=NC1CCCCC1 | 111% (inactive) and 75.5% (inactive) | 104% (inactive) and 14.6% (inactive) | 113% (inactive) and 91.1% (inactive) | 106% (inactive) and 88.6% (inactive) | 100% (inactive) and 87.2% (inactive) | 93.6% (inactive) and 81.4% (inactive) | 105% (inactive) and 87.7% (inactive) | 109% (inactive) and 95.7% (inactive) | 
CC/C(=C(\c1ccc(OCCN2CCOCC2)cc1)c1ccc(OC(=O)Cc2ccccc2)cc1)c1ccc(Cl)cc1 | 105% (inactive) | 63.5% (inactive) | 104% (inactive) | 99.9% (inactive) | 75.8% (inactive) | 97.3% (inactive) | 106% (inactive) | 101% (inactive) | 
C/C(=C(\c1ccc(OCCN2CCOCC2)cc1)c1ccc(OC(=O)Cc2ccccc2)cc1)c1ccc(Cl)cc1 | 95.8% (inactive) | 78% (inactive) | 91.1% (inactive) | 98.6% (inactive) | 83.5% (inactive) | 75.7% (inactive) | 88.4% (inactive) | 99.3% (inactive) | 
Oc1ccc(O)c(Cl)c1 | 102% (inactive) and 97.3% (inactive) | 89.1% (inactive) | 66.3% (inactive) and 96.1% (inactive) | 112% (inactive) and 115% (inactive) | 86% (inactive) and 96.7% (inactive) | 102% (inactive) and 109% (inactive) | 110% (inactive) and 88.1% (inactive) | 100% (inactive) and 102% (inactive) | 
CCCCCCCCCCCCCCCCCC1OCC(COC(=O)O[C@@H](C(=O)O[C@H]2C[C@@]3(O)[C@@H](OC(=O)c4ccccc4)[C@@H]4[C@]5(OC(C)=O)CO[C@@H]5C[C@H](O)[C@@]4(C)C(=O)[C@H](OC(C)=O)C(=C2C)C3(C)C)[C@@H](NC(=O)c2ccccc2)c2ccccc2)O1 (stereo partly drawn) | 103% (inactive) | 32.9% (inactive) | 58.8% (inactive) | 39.6% (inactive) | 18.3% (inactive) | 18.2% (inactive) | 32% (inactive) | 14.3% (inactive) | 
CC(=O)Cc1ccc2c(c1)OCO2 | 103% (inactive) | 103% (inactive) | 106% (inactive) | 110% (inactive) | 115% (inactive) | 102% (inactive) | 102% (inactive) | 96.1% (inactive) | 
OCCN=Cc1c[nH]c2ccccc12 | 100% (inactive) | 94.5% (inactive) | 107% (inactive) | 93.3% (inactive) | 93% (inactive) | 96.7% (inactive) | 107% (inactive) | 102% (inactive) | 
O=[N+]([O-])c1c(Cl)cc(Cl)c([N+](=O)[O-])c1Cl | 103% (inactive) | 22.2% (inactive) | 114% (inactive) | 65.6% (inactive) | 45.9% (inactive) | 88.5% (inactive) | 114% (inactive) | -2.82% (active) | 
CCOC(=O)c1ccccc1C(=O)OCC | 102% (inactive) | 100% (inactive) | 95.6% (inactive) | 102% (inactive) | 97.8% (inactive) | 100% (inactive) | 110% (inactive) | 104% (inactive) | 
CC1(C)N=C(N)N=C(N)N1c1ccc(CCC(=O)Nc2ccc(S(=O)(=O)F)cc2)cc1 | 117% (inactive) | 88.9% (inactive) | 58.7% (inactive) | 25.8% (inactive) | 24.9% (inactive) | 12.3% (inactive) | 42.3% (inactive) | 13.3% (inactive) | 
Cc1ccc(NC2=N[C@]34CC(=O)CC[C@]3(C)[C@H]3CC[C@]5(C)C(=O)CC[C@H]5[C@@H]3C[C@@H]4S2)c(C)c1 | 53.4% (inactive) | 41.8% (inactive) | 2.85% (active) | 4.35% (active) | 18.2% (inactive) | -27.3% (active) | 84.5% (inactive) | 44.5% (inactive) | 
COc1cc(C=C2C(=O)NC(=O)NC2=O)ccc1O | 97.5% (inactive) | 101% (inactive) | 111% (inactive) | 108% (inactive) | 106% (inactive) | 102% (inactive) | 96% (inactive) | 104% (inactive) | 
O=C(Cc1ccccc1)NC(O)C(Cl)(Cl)Cl (stereo not drawn) | 107% (inactive) | 110% (inactive) | 96.8% (inactive) | 117% (inactive) | 93.1% (inactive) | 107% (inactive) | 110% (inactive) | 119% (inactive) | 
CN1CCc2cc3c(cc2C1O)OCO3 (stereo not drawn) | 95.9% (inactive) and 107% (inactive) | 69.3% (inactive) and 102% (inactive) | -78.9% (active) and 100% (inactive) | 96.1% (inactive) and 100% (inactive) | 79.5% (inactive) and 94.6% (inactive) | 104% (inactive) and 101% (inactive) | 102% (inactive) and 108% (inactive) | 57.8% (inactive) and 103% (inactive) | 
CC[C@H](CC[C@@H](C)[C@H]1CC[C@H]2[C@@H]3CC[C@H]4C[C@]5(CC[C@]4(C)[C@H]3CC[C@]12C)OO[C@](C)(C(F)(F)F)O5)C(C)C | 98% (inactive) | 87.9% (inactive) | 82.2% (inactive) | 92.4% (inactive) | 93.2% (inactive) | 98.3% (inactive) | 104% (inactive) | 91.4% (inactive) | 
O=C(CBr)OCCOC(=O)CBr | 99.9% (inactive) | 79.5% (inactive) | 65.4% (inactive) | 58.1% (inactive) | 68.5% (inactive) | 69.2% (inactive) | 110% (inactive) | 99.5% (inactive) | 
COC[C@H]1OC(=O)c2coc3c2[C@@]1(C)C1=C(C3=O)[C@@H]2CCC(=O)[C@@]2(C)C[C@H]1OC(C)=O | 52.5% (inactive) | -2.63% (active) | 26.3% (inactive) | 53.4% (inactive) | 21.5% (inactive) | 45.7% (inactive) |  | 51.2% (inactive) | 
O=CC1(c2ccccc2)CCN(Cc2ccccc2)CC1 | 101% (inactive) | 105% (inactive) | 106% (inactive) |  | 103% (inactive) | 102% (inactive) | 101% (inactive) | 101% (inactive) | 98.5% (inactive)
O=c1[nH]c(=O)[nH]c(=O)[nH]1 | 102% (inactive) | 102% (inactive) | 145% (inactive) | 108% (inactive) | 97.1% (inactive) | 97.2% (inactive) | 117% (inactive) | 107% (inactive) | 
Nc1cccnc1 | 104% (inactive) | 106% (inactive) | 110% (inactive) | 105% (inactive) |  | 104% (inactive) | 101% (inactive) | 112% (inactive) | 122% (inactive)
C=CC1CN2CCC1CC2C(O)c1ccnc2ccccc12 (stereo not drawn) | -15.5% (active) | 135% (inactive) | 181% (inactive) | 112% (inactive) | 116% (inactive) | 110% (inactive) |  | 115% (inactive) | 128% (inactive)
COc1ccc(N)cc1OC | 107% (inactive) | 100% (inactive) | 99.8% (inactive) | 109% (inactive) | 102% (inactive) | 103% (inactive) | 111% (inactive) | 100% (inactive) | 
CO[C@@H]([CH2][Hg][O]C(=O)c1ccccc1)[C@@H]([CH2][Hg][O]C(=O)c1ccccc1)OC | 105% (inactive) | 87.7% (inactive) | 110% (inactive) | 66.1% (inactive) | 46.4% (inactive) | -60.5% (active) | 118% (inactive) | 101% (inactive) | 
COCC1OC2OC3C(COC)OC(OC4C(COC)OC(OC5C(COC)OC(OC6C(COC)OC(OC7C(COC)OC(OC8C(COC)OC(OC1C(O)C2O)C(O)C8O)C(O)C7O)C(O)C6O)C(O)C5O)C(O)C4O)C(O)C3O (stereo not drawn) (tested in a mixture with another compound) | 127% (inactive) | 113% (inactive) |  | 109% (inactive) | 101% (inactive) | 120% (inactive) | 89.4% (inactive) | 109% (inactive) | 
O=S1(=O)OCCO1 | 99.7% (inactive) |  | 117% (inactive) | 101% (inactive) | 98.8% (inactive) | 102% (inactive) | 110% (inactive) | 99.2% (inactive) | 98.2% (inactive)
CN(N)/N=N/c1nc[nH]c1[N+](=O)[O-] |  |  |  |  | 69.6% [100 µM] (inactive) and 35% [100 µM] (inactive) |  |  |  | 
N#CCN(CC#N)[N+](=O)[O-] | 110% (inactive) | 92.2% (inactive) |  | 101% (inactive) | 93.3% (inactive) | 96.8% (inactive) | 115% (inactive) | 112% (inactive) | 108% (inactive)
[N-]=[N+]=CC(=O)CCC(=O)C=[N+]=[N-] | 103% (inactive) | 106% (inactive) |  | 94.1% (inactive) | 99.9% (inactive) | 102% (inactive) | 109% (inactive) | 121% (inactive) | 113% (inactive)
CNC(=O)CCl | 103% (inactive) |  | 101% (inactive) | 107% (inactive) | 98.2% (inactive) | 99.6% (inactive) | 95.1% (inactive) | 108% (inactive) | 101% (inactive)
